Test results published in article PMC6212833.
Hit rate of the full screen: of about 2,000 compounds, about 15 (0.8%) showed an effect of 50% or more. The sample holds strong results, similar compounds and a random draw of the others, so the mix is not that of the screen. *1 amine or outer side, *2 acyl side, *3 side chain or, on linkers, in order; H or OH if unused. Where a SMILES comes first, the peptide text is derived from it. Bridges are numbered along the chain shown (N, C = ends). X1 = O=C(CCC[*:2])[*:1]

system: Balamuthia mandrillaris (ATCC PRA-291) trophozoites, axenic culture; assay: primary screen, percent inhibition; higher = more effect of the substance; details: 20 µM;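 note: 0% = vehicle wells and 100% = lysate wells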
Description: Screening of a clinically approved library of compounds, compiled by the Small Molecule Discovery Center (SMDC) at the UCSF, was completed at 20 µM in 0.2% DMSO. All 2,177 drugs in the library were stored as 10 mM stocks dissolved in 100% DMSO (Sigma-Aldrich) at −20°C. B. mandrillaris amoebae were resuspended in axenic medium and distributed into opaque 384-well plates (Corning) at a density of 3,000 amoebae per well using a BioMek NX liquid handler. Negative-control wells were treated with vehicle only (0.2% DMSO in axenic medium), and positive-control wells simulating total destruction of amoebae were seeded with amoeba lysate generated by 3 consecutive freeze-thaw cycles. Following 72 h of incubation, 30 µl of CellTiter Glo reagent (CTG; Promega) was added to each well. The luminescence was measured with a Promega GloMax-Multi+ plate reader at 2, 4, and 8 h after CTG addition. […] The B-score, representing a plate-based statistical approach for correcting row, column, and edge effects, was also calculated for each compound in the library (75).

| Structure (SMILES) | % Inhibition [%] |
| --- | --- |
| O=C(O)c1ccccc1-c1c2cc(I)c(=O)c(I)c-2oc2c(I)c(O)c(I)cc12 | 66.4 |
| Cc1c(NC(=O)c2cccnc2)c(=O)n(-c2ccccc2)n1C | 70.2 |
| CCC(=O)NCC[C@@H]1CCc2ccc3c(c21)CCO3 | 16.9 |
| CC1(C)C(C=C(Cl)Cl)C1C(=O)OCc1cccc(Oc2ccccc2)c1 (stereo not shown) | 13.4 |
| CN(C)c1ccc2nc3ccc(=[N+](C)C)cc-3sc2c1 | 35.9 |
| CCN1CCN(C(=O)N[C@@H](C(=O)N[C@@H]2C(=O)N3C(C(=O)O)=C(CSc4nnnn4C)CS[C@H]23)c2ccc(O)cc2)C(=O)C1=O | 19.8 |
| COC1O[C@@H]2O[C@@]3(C)CC[C@H]4[C@H](C)CC[C@@H]([C@H]1C)[C@@]24OO3 (stereo partly shown) | -11.8 |
| Nc1nc(O)ncc1F | 15.6 |
| COc1cc(N)c(Cl)cc1C(=O)N[C@H]1CCN(CCCOc2ccc(F)cc2)C[C@H]1OC | 9.62 |
| O=C(NCCCN1CCOCC1)c1ccc(Cl)cc1 | 17.5 |
| Cc1oncc1C(=O)Nc1ccc(C(F)(F)F)cc1 | 15 |
| O=C(O)c1cccnc1Nc1cccc(C(F)(F)F)c1 | 25.3 |
| OC[C@H]1O[C@H](O[C@H]2[C@H](O)[C@@H](O)[C@H](O)O[C@@H]2CO)[C@H](O)[C@@H](O)[C@@H]1O | 17.5 |
| COc1ccc2c3c1O[C@H]1[C@@H](O)C=C[C@H]4[C@@H](C2)N(C)CC[C@@]341 | 10.8 |
| O=C(O)c1ccc[n+]([O-])c1 | 20.7 |
| CC(CC(C(N)=O)(c1ccccc1)c1ccccc1)N(C)C (stereo not shown) | 14.2 |
| Cc1cnc(C(=O)O)c[n+]1[O-] | 0.14 |
| C1CCN2C[C@@H]3C[C@H](CN4CCCC[C@@H]34)[C@H]2C1 | -35.5 |
| COc1cc(N)c(Cl)cc1C(=O)N[C@@H]1CCN(CCCOc2ccc(F)cc2)C[C@@H]1OC | 1.93 |
| COc1cc2ncnc(Nc3ccc(F)c(Cl)c3)c2cc1OCCCN1CCOCC1 [756745-L3] | -9.92 |
| C[C@@H]1O[C@@H](O[C@H]2C[C@@H](O)[C@]3(CO)[C@H]4[C@H](O)C[C@]5(C)[C@@H](C6=CC(=O)OC6)CC[C@]5(O)[C@@H]4CC[C@]3(O)C2)[C@H](O)[C@H](O)[C@H]1O | 10.8 |
| CC(=O)OCC(COC(C)=O)OC(C)=O | -1.82 |
| O=C(O)C1=C(CSc2nnnn2CS(=O)(=O)O)CS[C@@H]2C(NC(=O)[C@H](O)c3ccccc3)C(=O)N12 (stereo partly shown) | 15.1 |
| Cc1ccccc1C(OCCN(C)C)c1ccccc1 (stereo not shown) | -5.39 |
| CCC(=O)OCC(=O)[C@@]1(OC(=O)CC)[C@H](C)CC2C3C([C@@H](O)C[C@@]21C)[C@@]1(C)C=CC(=O)C=C1C[C@H]3Cl (stereo partly shown) | 13.3 |
| OC[C@H]1O[C@@](CO)(OC[C@@]2(O)O[C@H](CO)[C@@H](O)[C@@H]2O)[C@@H](O)[C@@H]1O | 26.1 |

| Structure (SMILES) | % Inhibition [%] |
| --- | --- |
| O=C(O)CCCCC1CCSS1 (stereo not shown) | 21.9 |
| NC(=O)C1(N2CCCCC2)CCN(CCCC(=O)c2ccc(F)cc2)CC1 | 18.8 |
| COCc1c(C(C)C)nc(C(C)C)c(/C=C/[C@@H](O)C[C@@H](O)CC(=O)O)c1-c1ccc(F)cc1 | 66.1 |
| CO/N=C(/C(=O)NC1C(=O)N2C(C(=O)O)=C(COC(N)=O)CSC12)c1ccco1 (stereo not shown) | 41.1 |
| CC[C@]1(O)C[C@H]2CN(CCc3c([nH]c4ccccc34)[C@@](C(=O)OC)(c3cc4c(cc3OC)N(C=O)[C@H]3[C@@](O)(C(=O)OC)[C@H](OC(C)=O)[C@]5(CC)C=CCN6CC[C@]43[C@@H]65)C2)C1 | 9.62 |
| CC[C@H]1OC(=O)[C@H](C)[C@@H](O[C@H]2C[C@@](C)(OC)[C@@H](O)[C@H](C)O2)[C@H](C)[C@@H](O[C@@H]2O[C@H](C)C[C@H](N(C)C)[C@H]2O)[C@](C)(O)C[C@@H](C)C(=O)[C@H](C)[C@@H](O)[C@]1(C)O [129937-L7] | 19.9 |
| CCCCC1=NC2(CCCC2)C(=O)N1Cc1ccc(-c2ccccc2-c2nn[nH]n2)cc1 | 14.7 |
| CC[C@H]1OC(=O)[C@H](C)[C@@H](O[C@H]2C[C@@](C)(OC)[C@@H](O)[C@H](C)O2)[C@H](C)[C@@H](O[C@@H]2O[C@H](C)C[C@H](N(C)C)[C@H]2O)[C@](C)(O)C[C@@H](C)CN(C)[C@H](C)[C@@H](O)[C@]1(C)O | 23.9 |
| C[N+](C)(C)CCOC(N)=O | -7.4 |
| O=C(O)P(=O)(O)O | 19.1 |
| CO[C@@H]1[C@@H](OC(N)=O)[C@@H](O)[C@H](Oc2ccc3c(O)c(NC(=O)c4ccc(O)c(CC=C(C)C)c4)c(=O)oc3c2C)OC1(C)C | 9.7 |
| NC(=O)[C@@H]1CCCN1C(=O)[C@H](Cc1cnc[nH]1)NC(=O)[C@@H]1CCC(=O)N1 | 9.33 |
| COc1cc2nc(N(C)CCCNC(=O)C3CCCO3)nc(N)c2cc1OC (stereo not shown) | 24.3 |
| CC1=C(CC(=O)O)c2cc(F)ccc2/C1=C\c1ccc(S(C)(=O)=O)cc1 | 12.2 |
| COc1ccc(OC)c(C(O)C(C)N)c1 (stereo not shown) | 16.7 |
| CC(=O)OCC(=O)[C@@]1(O)CC[C@H]2[C@@H]3CCC4=CC(=O)CC[C@]4(C)[C@@]3(F)[C@@H](O)C[C@@]21C | 17.7 |
| CCCCN(CCCC)CC(O)c1cc(Cl)cc2c1-c1ccc(Cl)cc1/C2=C/c1ccc(Cl)cc1 (stereo not shown) | 5.93 |
| CC(=O)OCC(=O)[C@@]1(O)CCC2C3CCC4=CC(=O)CC[C@]4(C)[C@@]3(F)[C@@H](O)C[C@@]21C (stereo partly shown) | 12.2 |
| Cc1cccc(C)c1NC(=O)C1CCCCN1C (stereo not shown) | 13.3 |
| C[C@@H]1[C@H](O)[C@@H](C)/C=C/C=C/C=C/C=C/C=C/C=C/C=C/[C@H](O[C@@H]2O[C@H](C)[C@@H](O)[C@H](N)[C@@H]2O)C[C@@H]2O[C@](O)(C[C@@H](O)C[C@@H](O)[C@H](O)CC[C@@H](O)C[C@@H](O)CC(=O)O[C@H]1C)C[C@H](O)[C@H]2C(=O)O | 25.1 |
| CC[N+](CC)(CC(=O)Nc1c(C)cccc1C)Cc1ccccc1 | 14 |
| CNCCCC12CCC(c3ccccc31)c1ccccc12 | 15.2 |
| CC[C@H](C)[C@@H]1NC(=O)[C@H](Cc2ccc(OC)cc2)NC(=O)CCCSC[C@@H](C(=O)N2CCC[C@H]2C(=O)N[C@@H](CC(C)C)C(=O)NCC(N)=O)NC(=O)[C@H](CC(N)=O)NC(=O)[C@H](CCC(N)=O)NC1=O (Y(Me)IQNCPLG-NH2; linker N-5 via X1) | 9.07 |
| C=Cc1c(C)c2[n]3c1C=C1C(C)=C(CC)C4=[N+]1[Cu]31[n]3c(c(C)c(C(=O)O)c3=C(CC(=O)O)C3=[N+]1C(=C2)C(C)C3CCC(=O)O)=C4 (stereo not shown) | -2.1 |
| Cc1c(C(N)=O)cc([N+](=O)[O-])cc1[N+](=O)[O-] | 20.6 |
| Cc1cc(N)c2ccccc2[n+]1CCCCCCCCCC[n+]1c(C)cc(N)c2ccccc21 | 69 |

| Structure (SMILES) | % Inhibition [%] |
| --- | --- |
| N=C(N)NCC1COC2(CCCCC2)O1 (stereo not shown) | 21.2 |
| CCC(=O)OCC(=O)C1(OC(=O)CC)C(C)CC2C3CCC4=CC(=O)C=CC4(C)C3(Cl)C(O)CC21C (stereo not shown) | 22.7 |
| CNC1(c2ccccc2Cl)CCCCC1=O (stereo not shown) | 1.15 |
| CCCCC[C@H](O)/C=C/[C@H]1[C@H](O)CC(=O)[C@@H]1CCCCCCC(=O)O [285959-L6] | -5.58 |
| CO/N=C(/C(=O)NC1C(=O)N2C(C(=O)O)=C(C[N+]3(C)CCCC3)CSC12)c1csc(N)n1 (stereo not shown) | 21.4 |
| C[C@H]1[C@@H](OC(=O)CCC(=O)O)O[C@@H]2O[C@]3(C)CC[C@H]4[C@H](C)CC[C@@H]1[C@@]24OO3 | 52.3 |
| CC(=O)[C@H]1CC[C@H]2[C@@H]3CC=C4C[C@@H](OC(=O)CCC(=O)O)CC[C@]4(C)[C@H]3CC[C@]12C | -6.88 |
| CCCCCCCCCCOc1cc2c(O)c(C(=O)OCC)cnc2cc1OCC | -12.8 |
| CCN(CC)CCOC(=O)C(Cc1cccc2ccccc12)CC1CCCO1 (stereo not shown) | 24.5 |
| CCC(=O)O[C@H]1[C@H](O[C@@H]2[C@@H](C)[C@H](O[C@H]3C[C@@](C)(OC)[C@@H](O)[C@H](C)O3)[C@@H](C)C(=O)O[C@H](CC)[C@@](C)(O)[C@H](O)[C@@H](C)C(=O)[C@H](C)C[C@@]2(C)O)O[C@H](C)C[C@@H]1N(C)C | 4.56 |
| Cc1c(N(C)C)c(=O)n(-c2ccccc2)n1C | 29.7 |
| CO[C@@H]1[C@@H](O[C@@H]2O[C@H](C)[C@@H](O[C@H]3C[C@@](C)(O)[C@H](O)[C@H](C)O3)[C@H](N(C)C)[C@H]2O)[C@@H](CC=O)C[C@@H](C)[C@@H](O[C@H]2CC[C@H](N(C)C)[C@@H](C)O2)/C=C/C=C/C[C@H](C)OC(=O)C[C@H]1O | 4.48 |
| C[C@H]1[C@H](OC(=O)CCC(=O)O)O[C@@H]2O[C@@]3(C)CC[C@H]4[C@H](C)CC[C@@H]1[C@@]24OO3 | 56.1 |
| CCCCCCCCCCCCCCCC[N+](C)(C)C | 56.1 |
| N[C@@H](CSSC[C@H](N)C(=O)O)C(=O)O | -0.0671 |
| CCN(CC)C(C)CN1c2ccccc2Sc2ccccc21 (stereo not shown) | 8.27 |
| CN(C)CCC[C@@]1(c2ccc(F)cc2)OCc2cc(C#N)ccc21 [131042-L5] | 29.1 |
| C[C@@H]1CC[C@H]2[C@@H](C)C(=O)O[C@@H]3O[C@@]4(C)CC[C@@H]1[C@]32OO4 | 54.5 |
| CC(=O)Oc1cc(C(C)C)c(OCCN(C)C)cc1C | 24.8 |
| CCC1(CC)C(=O)C=CNC1=O | 27.7 |
| C[C@@H]1CC[C@H]2[C@@H](C)C(O)O[C@@H]3O[C@@]4(C)CC[C@@H]1[C@]32OO4 (stereo partly shown) | 56.5 |
| CC(CCc1ccc(O)cc1)NCC(O)c1ccc(O)cc1 (stereo not shown) | -1.52 |
| CN1CCN(C(=O)O[C@H]2c3nccnc3C(=O)N2c2ccc(Cl)cn2)CC1 | 9.05 |
| CCCc1nc(C(C)(C)O)c(C(=O)O)n1Cc1ccc(-c2ccccc2-c2nn[nH]n2)cc1 | 21.5 |
